# Test results from PubChem BioAssay (NCATS).
# Records with an inconclusive call do not appear. Where a call stands in place of a potency, no number is given. A number with no mark means an inactive call. Active and inactive are the calls of the source. Calls come from the whole dose curve; as a rule, active = well fitted curve in the direction sought with a large enough effect; inconclusive = small, poorly fitted or top-dose-only effect, or another doubt; inactive = no such curve, though single readings can be large; an effect the other way counts as inactive or inconclusive.
# Columns and labels:
# [1] = qHTS for Inhibitors of Plasmodium falciparum (DD2) proliferation (AID 504314); note: potency is the fitted concentration of half-maximal effect;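 for activity, negative = inhibition: parasite DNA measured by SYBR Green fluorescence after red cell lysis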
# Summary of the method: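 Quantitative HTS growth inhibition: SYBR Green I binding to parasite DNA after 72 h drug exposure of infected erythrocytes (0.3% parasitemia, 2.5% hematocrit). Signals normalized per plate to inhibitor and vehicle wells.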
# [2] = qHTS for Inhibitors of Plasmodium falciparum (GB4) proliferation (AID 504315); note: nearly all actives have a fitted effect of over 50% in size
# Summary of the method: (§1)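 Erythrocytes infected with P. falciparum line (0.3% parasitemia, 2.5% hematocrit final) incubated with compounds 72 h at 37 °C, 5% CO2; SYBR Green lysis buffer added, fluorescence read next day. Normalized to 0.29 uM artemisinin and DMSO.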
# [3] = qHTS for Inhibitors of Plasmodium falciparum (7G8) proliferation (AID 504316); note: nearly all actives have a fitted effect of over 65% in size; note: potency is the fitted concentration of half-maximal effect; for activity change, negative = inhibition: series mostly up to about 6.7 µM
# Summary of the method: as §1
# [4] = qHTS for Inhibitors of Plasmodium falciparum (HB3) proliferation (AID 504318); note: nearly all actives have a fitted effect of over 60% in size
# Summary of the method: as §1
# [5] = qHTS for Inhibitors of Plasmodium falciparum (CP250) proliferation (AID 504320)
# Summary of the method: as §1
# [6] = biological target: Cytochrome P450 3A4 (Homo sapiens) (UniProt P08684); test: qHTS Assay for Inhibitors and Substrates of Cytochrome P450 3A4 (AID 884); note: series mostly up to about 57 µM; nearly all actives have a fitted effect of over 50% in size
# Sequence of Cytochrome P450 3A4 (Homo sapiens) (P08684 whole entry, looked up): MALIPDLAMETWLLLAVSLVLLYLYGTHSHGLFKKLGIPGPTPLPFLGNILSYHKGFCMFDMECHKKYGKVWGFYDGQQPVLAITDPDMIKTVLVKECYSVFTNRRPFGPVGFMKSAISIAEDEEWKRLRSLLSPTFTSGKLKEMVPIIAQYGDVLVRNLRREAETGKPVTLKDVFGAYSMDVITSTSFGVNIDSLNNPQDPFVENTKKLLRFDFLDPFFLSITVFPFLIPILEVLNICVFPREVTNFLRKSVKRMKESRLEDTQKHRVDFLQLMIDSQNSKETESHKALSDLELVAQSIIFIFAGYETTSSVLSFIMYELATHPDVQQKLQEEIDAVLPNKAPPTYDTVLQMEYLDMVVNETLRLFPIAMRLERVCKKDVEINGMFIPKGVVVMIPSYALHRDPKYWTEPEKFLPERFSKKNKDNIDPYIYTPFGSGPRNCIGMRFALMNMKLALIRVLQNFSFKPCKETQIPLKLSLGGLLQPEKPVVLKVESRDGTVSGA
# Summary of the method: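 20 nM human CYP3A4 with 25 uM Luciferin-PPXE (at KM) in 200 mM KPO4, preincubated 10 min with compound; NADPH regeneration started a 60 min RT reaction. Luciferin detected by luminescence, normalized to 57 uM ketoconazole as full inhibition.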
# [7] = biological target: Cytochrome P450 2D6 (Homo sapiens) (UniProt P10635); test: qHTS Assay for Inhibitors and Substrates of Cytochrome P450 2D6 (AID 891);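 note: luciferin methyl ether substrate demethylated by CYP2D6 with NADPH regeneration; nearly all actives have a fitted effect of over 60% in size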
# Sequence of Cytochrome P450 2D6 (Homo sapiens) (P10635 whole entry, looked up): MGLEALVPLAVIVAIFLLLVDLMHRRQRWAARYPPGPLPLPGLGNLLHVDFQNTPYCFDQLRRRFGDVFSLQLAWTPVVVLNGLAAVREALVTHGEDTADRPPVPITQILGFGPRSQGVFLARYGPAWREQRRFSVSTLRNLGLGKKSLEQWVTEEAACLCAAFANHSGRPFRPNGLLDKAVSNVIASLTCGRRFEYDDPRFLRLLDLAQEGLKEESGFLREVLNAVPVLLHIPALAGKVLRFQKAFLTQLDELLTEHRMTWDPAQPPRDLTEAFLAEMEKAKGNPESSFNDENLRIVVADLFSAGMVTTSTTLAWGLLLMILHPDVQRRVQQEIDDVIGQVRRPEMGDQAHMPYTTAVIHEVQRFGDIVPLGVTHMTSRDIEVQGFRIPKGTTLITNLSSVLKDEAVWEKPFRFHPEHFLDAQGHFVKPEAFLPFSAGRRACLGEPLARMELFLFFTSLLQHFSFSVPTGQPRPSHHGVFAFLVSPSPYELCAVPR
# Summary of the method: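 Human CYP2D6 (5 nM) with 30 uM Luciferin-ME EGE (at Km) in 100 mM KPO4, compound preincubated 10 min, then NADPH regeneration system for 60 min at room temperature. Luciferin read by luminescence; normalized to 1.43 uM quinidine.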
# [8] = biological target: Cytochrome P450 2C19 (Homo sapiens) (UniProt P33261); test: qHTS Assay for Inhibitors and Substrates of Cytochrome P450 2C19 (AID 899); note: nearly all actives have a fitted effect of over 60% in size
# Sequence of Cytochrome P450 2C19 (Homo sapiens) (P33261 whole entry, looked up): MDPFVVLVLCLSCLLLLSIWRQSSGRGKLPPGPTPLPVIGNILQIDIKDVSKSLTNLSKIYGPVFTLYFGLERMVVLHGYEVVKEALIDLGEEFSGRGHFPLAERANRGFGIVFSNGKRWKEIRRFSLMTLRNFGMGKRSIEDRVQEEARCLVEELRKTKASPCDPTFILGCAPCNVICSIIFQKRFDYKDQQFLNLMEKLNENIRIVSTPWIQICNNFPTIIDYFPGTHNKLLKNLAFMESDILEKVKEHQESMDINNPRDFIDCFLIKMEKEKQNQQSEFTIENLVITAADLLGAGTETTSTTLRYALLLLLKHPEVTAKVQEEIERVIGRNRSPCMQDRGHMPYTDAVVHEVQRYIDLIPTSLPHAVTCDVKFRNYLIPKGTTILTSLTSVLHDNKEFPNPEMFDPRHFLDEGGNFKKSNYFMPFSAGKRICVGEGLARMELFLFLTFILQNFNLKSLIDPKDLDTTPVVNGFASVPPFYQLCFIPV
# Summary of the method: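 5 nM human CYP2C19 with 10uM Luciferin-H EGE (at KM) in 50mM KPO4, compound preincubated 10 min at 37C, then NADPH regeneration for 60 min at 37C. Luciferin read by luminescence after detection reagent; normalized to 57uM ketoconazole as full inhibition.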
smiles,measurement,setting,value
CC(=O)OC[C@H]1O[C@H](CC=NO[C@@H](C)c2cc(-c3c(C)cc(C)cc3C)no2)C=C[C@@H]1OC(C)=O,Potency,[1],inactive
same,Potency,[2],inactive
same,Potency,[3],inactive
same,Potency,[4],inactive
same,Potency,[5],inactive
C=CCOC(=O)C(C(C)=O)[C@@H](NC(=O)OC)c1ccco1 (stereo partly specified),Potency,[1],inactive
same,Potency,[2],inactive
same,Potency,[3],inactive
same,Potency,[4],inactive
same,Potency,[5],inactive
COc1cc(O)c(C(=O)C=Cc2ccccc2)c(O)c1,Potency,[1],inactive
same,Potency,[2],inactive
same,Potency,[4],inactive
same,Potency,[5],inactive
COc1ccc2c(c1)CO[C@H]([C@H](O)CO)[C@H]2C=Cc1ccccc1,Potency,[1],inactive
same,Potency,[2],inactive
same,Potency,[5],inactive
COc1ccc(N2C=C3C(=O)C(C)(OC(=O)C4CCCC4)C(=O)C=C3C=C2c2ccsc2)cc1 (stereo unspecified),"activity, negative = inhibition",[1],-0.73% [at 1.12 µM]
same,Potency,[2],inactive
same,Potency,[5],inactive
CCCCC1=CC2=CC(=O)C(C)(O)C(=O)C2=CO1 (stereo unspecified),Potency,[1],inactive
same,Potency,[2],inactive
same,Potency,[3],inactive
same,Potency,[4],inactive
same,Potency,[5],inactive
Cc1cc2c(c(=O)o1)[C@H]1O[C@](c3ccsc3)(Cc3c1ccc1ccccc31)O2,Potency,[1],inactive
same,Potency,[2],inactive
same,Potency,[5],inactive
COC(=O)[C@H](C=C[C@H](C)Cc1cc(Br)cc(OCc2ccccc2)c1OC)OCc1ccccc1,Potency,[1],inactive
same,Potency,[2],inactive
same,Potency,[3],inactive
same,Potency,[4],inactive
same,Potency,[5],inactive
C=CC[C@@H]1C=CC(ON=CC[C@@H]2C=C[C@@H](OC(C)=O)[C@@H](COC(C)=O)O2)[C@H](CO)O1 (stereo partly specified),Potency,[1],inactive
same,Potency,[2],inactive
same,Potency,[4],inactive
same,Potency,[5],inactive
C[C@H](ON=C1[C@H]2CCn3c(=O)n(-c4ccccc4)c(=O)n3[C@@H]2[C@H](O)[C@@H]2O[C@H]12)c1cn([C@H](CO)Cc2ccccc2)nn1,Potency,[1],inactive
same,Potency,[2],inactive
same,Potency,[4],inactive
same,Potency,[5],inactive
COC(=O)NC(c1ccc2c(c1)OCO2)C(C(=O)OC)C(=O)OC (stereo unspecified),Potency,[1],inactive
same,Potency,[3],inactive
same,Potency,[4],inactive
COC(=O)C1C[C@@]23C(=NN=C(SC)C2N(C)c2ccc(OC)cc23)N1C(C)=O (stereo partly specified),Potency,[1],inactive
same,Potency,[2],inactive
same,Potency,[3],inactive
same,Potency,[4],inactive
same,Potency,[5],inactive
CC(=O)OC[C@H]1O[C@H](C#CC(C)(C)C)C=C[C@H]1OC(C)=O,Potency,[1],inactive
same,Potency,[2],inactive
same,Potency,[3],inactive
same,Potency,[4],inactive
same,Potency,[5],inactive
CCCNC(=O)CC1OC(C2CCCCC2)Cc2ccccc21 (stereo unspecified),Potency,[1],inactive
same,Potency,[2],inactive
same,Potency,[3],inactive
same,Potency,[5],inactive
CCOC(=O)CCN1C(=O)[C@@H]2[C@H]3[C@H](O)[C@H](O)CC(=NNC(=O)OCc4ccc(OC)cc4)[C@H]3CC[C@H]2C1=O,Potency,[1],inactive
same,Potency,[2],inactive
same,Potency,[3],inactive
same,Potency,[5],inactive
CCCC=CC1C(=O)[C@@H]2O[C@H]2C2(OCC(CC)(CC)CO2)C1CO (stereo partly specified),Potency,[1],inactive
same,Potency,[2],inactive
same,Potency,[3],inactive
same,Potency,[4],inactive
same,Potency,[5],inactive
COC(=O)CC1c2ccccc2C=C(C2CC2)N1C(=O)OC (stereo unspecified),Potency,[1],inactive
same,Potency,[2],inactive
same,Potency,[3],inactive
same,Potency,[4],inactive
same,Potency,[5],inactive
COC(=O)N[C@@H](c1cccc(F)c1)[C@@H](C)[N+](=O)[O-],Potency,[1],inactive
same,Potency,[3],inactive
same,Potency,[4],inactive
same,Potency,[5],inactive
COC(=O)C(C(C)=O)C(=O)C(Cc1ccccc1)NC(=O)OCc1ccccc1 (stereo unspecified),"activity change, negative = inhibition",[6],-19.6% [at 11.4 µM]
same,"activity change, negative = inhibition",[7],-1.19% [at 11.4 µM]
same,"activity, negative = inhibition",[8],-11.9% [at 11.4 µM]
same,Potency,[1],inactive
same,Potency,[2],inactive
same,Potency,[3],inactive
same,Potency,[4],inactive
same,Potency,[5],inactive
Cc1cc2c(c(=O)o1)[C@H]1O[C@](CCCCN3C(=O)c4ccccc4C3=O)(Cc3cc(C#N)ccc31)O2,Potency,[1],inactive
same,Potency,[2],inactive
same,Potency,[5],inactive
COC(=O)CC=C[C@@H](C)[C@@H](C=NOC[C@@H](O)COCc1ccco1)OC,Potency,[1],inactive
same,Potency,[2],inactive
same,Potency,[3],inactive
same,Potency,[4],inactive
same,Potency,[5],inactive
O=C1N[C@H](Cc2ccccc2)C(=O)N1Cc1cccc2ccccc12,Potency,[1],inactive
same,Potency,[2],inactive
same,Potency,[3],inactive
same,Potency,[4],inactive
same,Potency,[5],inactive
COC(=O)C1=C[C@@]2(c3ccc(F)cc3[C@@H](OC)[C@@H]2C)[C@@H]2C=C[C@H]1C2,Potency,[1],inactive
same,Potency,[2],inactive
same,Potency,[3],inactive
same,Potency,[5],inactive
CC=C[C@@H]1Oc2ccc(OC)cc2N2C(=O)[C@H](C)[C@@H](OCOC)[C@H]12,Potency,[1],inactive
same,Potency,[2],inactive
same,Potency,[4],inactive
same,Potency,[5],inactive
COc1ccc(O[C@H]2C=C[C@@H](c3ccccc3)O[C@H]2COC(=O)CCC(C)=NO[C@@H](C)c2cc(-c3c(C)cc(C)cc3C)no2)cc1,Potency,[1],inactive
same,Potency,[2],inactive
same,Potency,[3],inactive
same,Potency,[4],inactive
same,Potency,[5],inactive
C=CCOC(=O)N[C@@H](CC(C)C)C(C(=O)OC)=C(C)NCc1ccccc1,Potency,[1],inactive
same,Potency,[2],inactive
same,Potency,[3],inactive
same,Potency,[4],inactive
same,Potency,[5],inactive
C=C(C)C(O)C=Cc1ccc(Br)cc1 (stereo unspecified),Potency,[1],inactive
same,Potency,[2],inactive
same,Potency,[3],inactive
same,Potency,[5],inactive
C[C@@H]1C=CCCO[C@]12C(=O)Nc1ccc(O)cc12,Potency,[1],inactive
same,Potency,[2],inactive
same,Potency,[3],inactive
same,Potency,[4],inactive
same,Potency,[5],inactive
CCOC(=O)C(c1ccc(OC)c(OC)c1)C1c2ccccc2C=C(C)N1C(=O)OC (stereo unspecified),"activity, negative = inhibition",[1],-0.0023% [at 1.12 µM]
same,Potency,[2],inactive
same,Potency,[3],inactive
same,Potency,[4],inactive
same,Potency,[5],inactive
CCCCCCCc1cc2c(cn1)C(=O)C(C)(OC(C)=O)C(O)=C2Cl (stereo unspecified),Potency,[1],1890 nM (active)
same,Potency,[3],953 nM (active)
